Bioassay records from PubChem BioAssay.
An excerpt weighted towards active compounds, which were near 21% of everything screened.
TDP1 cell noCPT = qHTS for Inhibitors of human tyrosyl-DNA phosphodiesterase 1 (TDP1): qHTS in cells in absence of CPT. DT40 Tdp1-/- hTDP1 cells, no CPT, ATP luminescence, 48 h. Potency, µM (top dose mostly 46.2 µM), for inactives: at the highest dose activity change, negative = growth inhibition, most hits filed as inhibitors. 420,000 tested, 15% active; also: potency is read from the fitted curve at half-maximal effect; % is scaled to controls: 0 for no effect and ±100 for the full control effect; nearly all actives have a fitted effect of over 55% in size
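Seeded 400 DT40-hTDP1 cells/well (vehicle DMSO, no 20 nM CPT); pinned compounds; ≥48 hr at 37 °C; CellTiter-Glo luminescence as viability measure.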
DRD3 agonist = qHTS of D3 Dopamine Receptor Agonist: qHTS. D(3) dopamine receptor (Homo sapiens), P35462. D3R DiscoveRx beta-arrestin cells, luminescence, 90 min. max activation, %. 410,000 tested, 0.58% active. AID 652048, 2013; in the data active = max activation above about 30%; also: 0% is about no effect
Target sequence (P35462 whole entry, looked up): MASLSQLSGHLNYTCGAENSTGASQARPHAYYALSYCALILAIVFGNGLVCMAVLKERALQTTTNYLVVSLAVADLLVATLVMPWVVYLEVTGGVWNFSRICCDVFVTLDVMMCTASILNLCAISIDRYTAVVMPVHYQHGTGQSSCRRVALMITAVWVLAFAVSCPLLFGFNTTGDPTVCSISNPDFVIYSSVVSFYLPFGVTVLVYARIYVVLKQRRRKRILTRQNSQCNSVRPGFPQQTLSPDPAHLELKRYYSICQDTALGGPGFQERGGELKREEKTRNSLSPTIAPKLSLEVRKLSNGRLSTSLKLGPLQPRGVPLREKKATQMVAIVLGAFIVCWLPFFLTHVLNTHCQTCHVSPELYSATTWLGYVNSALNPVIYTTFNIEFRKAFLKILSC
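Agonist mode: compounds and dopamine controls were applied to plated cells for 90 min at 37 degrees C after an overnight attachment at 1500 cells/well. Luminescent read-out followed 30 - 60 minutes at room temperature with DiscoveRx detection reagent.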
ClpP mod = qHTS Assay for Activators of ClpP; 340,000 tested, 1.9% active; ATP-dependent Clp protease proteolytic subunit (Bacillus subtilis (strain 168)), P80244; Potency, µM (series often up to 57.5 µM), for the others: top-dose activity change, negative = active; AID 651965, 2013; purified B. subtilis ClpP, FRET peptide cleavage, 20 min; active = well fitted falling curve with a large enough effect; inconclusive = small, poorly fitted or top-dose-only effect; inactive = no such curve, though single readings can be large or run the other way; also: potency is read from the fitted curve at half-maximal effect; the source files actives as falling curves though it sought activators and does not explain the sign; nearly all actives have a fitted effect of over 65% in size
Target sequence (P80244 whole entry, looked up): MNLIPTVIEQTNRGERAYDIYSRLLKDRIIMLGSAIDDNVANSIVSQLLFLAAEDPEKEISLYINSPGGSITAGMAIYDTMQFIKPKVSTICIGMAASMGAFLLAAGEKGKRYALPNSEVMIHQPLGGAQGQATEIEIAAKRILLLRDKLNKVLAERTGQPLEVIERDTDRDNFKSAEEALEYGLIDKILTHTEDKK
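FRET quenching reversal measured ClpP activation: 10 microg/mL B. subtilis ClpP at pH 8 with the FRET-FV decapeptide, read at 430 nm after 320 nm excitation. The 20-min minus 0-min signal was scaled between DMSO/no-enzyme wells and ADEP (5.8 microM final).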
IL-1B inflam inh = qHTS for Inhibitors of Inflammasome Signaling: IL-1-beta AlphaLISA Primary Screen. THP-1 LPS/ATP IL-1B secretion, AlphaLISA, 16 h; hits give low values. activity change, % at 57.5 µM. 360,000 tested, 4.7% active; in the data active = activity change below about -50%; inconclusive = mostly about -30% to -49%; also: % is scaled to controls: 0 for no effect and ±100 for the full control effect
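THP-1 cells pretreated 1 hr with compounds (up to 57.5 uM final), then stimulated with LPS (250 ng/mL final) plus ATP (1.25 mM final); secreted IL-1B measured by AlphaLISA after 16 hr, decreased signal indicating inhibition.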
D3 antag = qHTS of D3 Dopamine Receptor Antagonist: qHTS | D3R cells, DiscoveRx beta-arrestin luminescence, antagonist mode; hits give low values | D(3) dopamine receptor (Homo sapiens), P35462 | max response, negative = inhibition, % | 360,000 tested, 2.5% active; in the data active = max response below about -50%; inconclusive = no clear call, values can overlap the other calls; also: % is scaled to controls: 0 for no effect and ±100 for the full control effect
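Cells expressing the human receptor were seeded at 1500 cells/well, incubated overnight at 37 degrees C in 5% CO2, then exposed to library compounds with dopamine controls for 90 minutes at 37 degrees C before luminescent detection.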
DT40 TDP1 CPT = qHTS for Inhibitors of human tyrosyl-DNA phosphodiesterase 1 (TDP1): qHTS in cells in presence of CPT. chicken DT40 Tdp1-/-;hTDP1 cells + 20 nM CPT, ATP luminescence, 48 h. 420,000 tested, 12% active. Potency, µM (top dose mostly 46.2 µM), for the others: at the highest dose activity change, negative = growth inhibition, hits mostly inhibitors. AID 686979, 2013; also: potency is read from the fitted curve at half-maximal effect; % is scaled to controls: 0 for no effect and ±100 for the full control effect; nearly all actives have a fitted effect of over 55% in size
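Cell growth measured by CellTiter-Glo luminescence after a minimum 48 h, 37 C compound exposure with 20 nM CPT in Tdp1-knockout DT40 cells stably expressing hTDP1, seeded 400/well; qHTS titration format.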
The depositor's hits bear a star; u = inconclusive; x = not tested or not shown. Unless noted, calls follow the shape of the dose curve; as a rule, active = well fitted inhibition curve with a large enough effect; inconclusive = small, poorly fitted or top-dose-only effect; inactive = flat fitted curve, though single readings scatter.

SMILES	TDP1 cell noCPT	DRD3 agonist	ClpP mod	IL-1B inflam inh	D3 antag	DT40 TDP1 CPT
COc1ccc(CN2CCc3ccccc3C2)c(OC)c1OC	-27.5%	-30.1	-0.6%	0.0	-74.6*	u
CCOc1ccc2[nH]c(=O)c(CN(Cc3ccc(C)cc3)C(=O)N3CCCC3)cc2c1	20.6µM*	4.2	31.6µM*	0.8	21.0	u
COc1ccc(-c2c(-c3ccccc3OC)sc3ccccc23)cc1OC	4.3%	18.5	28.2µM*	-3.4	-16.8	u
CCCNC(=O)C1CCN(c2cc(C)nc3c(-c4ccc(OC)c(OC)c4)c(C)nn23)CC1	u	0.5	1.7%	x	x	u
CCOC(=O)Cn1c(=O)cc(-c2ccccc2)c2c(C)nn(C)c21	u	-11.9	4.1%	x	x	u
Cc1cccc(N2CCN(c3nc4ccc(Cl)cc4n4cnnc34)CC2)c1C	u	-0.3	4.4%	22.0	15.7	20.6µM*
COc1ccc(-c2coc3c(C(=O)NCc4ccc(OC)c(OC)c4)cccc23)c(C)c1	6.51µM*	17.4	u	-20.6	74.4	8.2µM*
NC(=O)CSc1nnc(-c2cccc(S(=O)(=O)N3CCCCC3)c2)o1	u	6.2	-2.2%	-9.3	0.9	1.9%
Cc1c(C(=O)N/N=C/c2ccc(O)c(Br)c2)sc(N)c1C#N	u	2.6	-9.7%	-96.3*	-2.9	u
O=C1CN(S(=O)(=O)c2ccccc2)c2ccccc2N1	-4.6%	-10.2	x	23.0	-7.6	1.7%
COC(=O)c1ccccc1NC(=O)c1ccc2c(c1)CCN2S(C)(=O)=O	-27.7%	-6.9	-2.3%	x	x	u
COc1ccccc1C1OC2=C(Nc3ccc([N+](=O)[O-])cc3N2)C1=O (stereo not drawn)	13µM*	1.5	-0.5%	-5.8	10.9	13µM*
Cc1noc(C)c1C(=O)NCCc1ccc(Cl)cc1	-6.3%	0.4	-0.7%	-2.3	13.4	4.6%
CCN(CC)S(=O)(=O)c1ccc(C)c(NC(=O)CSc2ncc(C(F)(F)F)cc2Cl)c1	23.1µM*	-3.4	1.9%	-13.1	4.5	u
COCCCNc1nnc(Cc2ccc(Cl)cc2)c(=O)[nH]1	0.82µM*	-12.2	-1.4%	24.3	u	0.411µM*
Cc1cc(/C=C(\C#N)C(=O)NCc2ccco2)c(C)[nH]1	-9.3%	3.0	-1.3%	-50.7*	-11.7	-9.0%
O=C(N/C=C/n1cnc2cc(C(F)(F)F)ccc21)c1ccccc1F	-0.4%	-1.4	2.6%	-23.8	18.1	-15.0%
CC(=O)Nc1ccc(-c2ccnc3c2CC(C(=O)Nc2cccc(N(C)C)c2)O3)cc1 (stereo not drawn)	2.59µM*	-16.8	-11.0%	-19.1	0.0	18.4µM*
O=C1C(Cc2ccccc2)Nc2ncnc(N3CCc4ccccc4C3)c2N1Cc1ccc(Cl)cc1 (stereo not drawn)	u	-22.7	-24.5%	-93.9*	-59.2*	u
c1ccc(CN2CCN(C3CCCSc4ccccc43)CC2)cc1 (stereo not drawn)	23.1µM*	-48.0	0.7%	-28.3	-84.9*	u
Cc1cc(C(=O)Nc2c(C)nn(Cc3ccc(Cl)cc3)c2C)no1	5.2%	1.3	0.6%	24.5	9.8	-0.7%
CC(C(=O)O)c1ccc2c(c1)CC(=O)c1ccccc1S2 (stereo not drawn)	-10.6%	-13.1	x	x	x	-1.9%
COC(=O)[C@@]1(C)[C@H]2C(=O)N(Cc3ccccc3)C(=O)[C@H]2[C@H]2CN=C(SCc3ccc(C)cc3)N21	u	8.2	0.7%	5.8	1.4	u
O=C(Nc1sc2c(c1C(=O)O)CCCCC2)c1ccco1	u	2.1	-4.0%	23.1	-15.1	u
O=C(/C=C/[C@H]1O[C@@H](n2ccc(=O)[nH]c2=O)[C@H](O)[C@@H]1O)NCCN1CCCCC1	1.3%	0.7	0.6%	-10.8	13.4	3.4%
SMILES	TDP1 cell noCPT	DRD3 agonist	ClpP mod	IL-1B inflam inh	D3 antag	DT40 TDP1 CPT
COc1ccc(S(=O)(=O)NCc2cccnc2)c(Cl)c1Cl	12.9%	2.4	1.1%	9.3	50.6	10.3%
CCOc1ccc(-c2nc3c(c(SCC(=O)N4CCCCC4)n2)Cc2cc(C)ccc2O3)cc1	u	6.6	-2.9%	x	x	u
Cc1ccc(S(=O)(=O)CC2CSc3nc4ccccc4n32)cc1 (stereo not drawn)	1.84µM*	5.9	0.7%	-3.1	31.0	1.84µM*
O=C(Nc1nc(OCC(F)(F)F)cnc1/C=C\c1ccccc1)c1ccsc1	u	2.2	4.1%	-4.9	1.1	23.1µM*
Cc1ccc(S(=O)(=O)N2CCN(C(=O)n3ccnc3)CC2)cc1	11.6µM*	18.7	-2.1%	-15.5	4.1	0.651µM*
NS(=O)(=O)c1ccc(CCNc2ncnc3c2cnn3-c2cccc(Cl)c2)cc1	u	-9.5	-9.3%	x	x	u
CNc1nc(NCc2ccccc2)c2ccccc2n1	4.61µM*	-3.3	x	x	18.9	13µM*
CC1CCc2nc3ccccc3c(C(=O)OCC(=O)NC3CCS(=O)(=O)C3)c2C1 (stereo not drawn)	-26.6%	0.8	x	-7.6	4.5	-1.7%
Cn1c(=O)c(/C=C/c2ccccc2)nc2ccccc21	16.4µM*	-0.3	u	-2.1	-5.7	u
COc1ccc(C(=O)OC(C)C(=O)NC(C)CCc2ccccc2)c(OC)c1 (stereo not drawn)	u	10.8	x	-8.4	4.2	-18.4%
Cc1ccc(-c2cccc(CN3CCN(C4CCN(C(C)C)CC4)C(CCO)C3)c2)o1 (stereo not drawn)	7.31µM*	-7.6	4.3%	u	-9.7	u
O=C(Nc1cccc([N+](=O)[O-])c1)NN1CCCCCC1	18.4µM*	-15.5	x	u	-28.8	u
O=C(NCCN1CCC(n2c(=O)[nH]c3ccccc32)CC1)c1ccc(F)cc1	u	-17.1	1.7%	u	-79.2*	u
